Results filed as inconclusive are left out. Calls of active or inactive are those of the source. Rule for the calls: active = hit-call score of the fitted dose curve at least 0.9, where 1 is the maximum; inconclusive = response in the unintended direction; inactive = score below 0.9.
System: zebrafish Peroxisome Proliferator-activated Receptor gamma (PPARg), gene 557037
Assay: ATG_zfPPARg_EcoTox2: Attagene TRANS-FACTORIAL EcoTox-2 HepG2 Assay for zebrafish Peroxisome Proliferator-activated Receptor gamma (PPARg)
Description: ATG_EcoTox2 is a cell-based, multiplexed assay created by modifying the existing Attagene TRANS-FACTORIAL system to include a panel of nuclear receptors from some or all the following species: human (Homo sapiens), african clawed frog (Xenopus laevis), rainbow trout (Oncorhynchus mykiss), japanese medaka (Oryzias latipes), and zebrafish (Danio rerio). The ECOTOX2-FACTORIAL format uses HepG2, a human liver cell line, with measurements taken at 24 hours after chemical dosing in a 24-well plate. ATG_zfPPARg_EcoTox2 is one of 29 assay components calculated in the ATG_EcoTox2 assay. It is designed to make measurements of mRNA induction, a form of inducible reporter, as detected with fluorescence intensity signals by Reverse transcription polymerase chain reaction (RT-PCR) and Capillary electrophoresis technology.The assay endpoint ATG_zfPPARg_EcoTox2 was analyzed in the positive analysis fitting direction relative to DMSO as the negative control and baseline of activity. Using a type of inducible reporter, measures of mRNA for gain-of-signal activity can be used to understand the reporter gene at the transcription factor-level as they relate to the gene PPARg. Furthermore, this assay endpoint can be referred to as a primary readout, because this assay has produced multiple assay endpoints where this one serves a reporter gene function. To generalize the intended target to other relatable targets, this assay endpoint is annotated to the nuclear receptor intended target family, where the subfamily is non-steroidal.
Human liver HepG2 cells are transiently transfected with multiple reporter transcription units (MRTUs) in 6-well plates using FuGene 6 reagent (Roche; 3 ml FuGene/1 mg DNA). The MRTU constructs are regulated by a cis-regulating element (promoter). Each RTU expresses a GAL4-UAS that regulates the transcription of a nearby target reporter gene sequence. A major difference between the CIS and TRANS system is that in CIS activities of endogenous TFs are measured, whereas the TRANS assay evaluates changes in activities of exogenous, chimeric NR-Gal4 proteins. […] At the end of 24 hour incubation, total RNA was isolated using TriZol reagent (Invitrogen). The isolated RNA is then reverse-transcribed using oligo(dT) primer and Mo-MLV reverse transcriptase (Invitrogen) with DNAse I (Ambion) treatment for 30 min. The one-tenth of the produced cDNA was amplified by PCR using Taq DNA polymerase (Invitrogen) and two reporter sequence-specific primers. The PCR products were fluorescently labeled by primer extension with 6-arboxyfluorescein (6-FAM) 5'-labeled reporter sequence-specific primer (2 min at 95 C, 20 s at 68 C and 10 min at 72 C) and these products were digested with 5U of HpaI (New England Biolabs) for 2h at 37 C. The fragments were purified using Qiaquick PCR columns (Qiagen), analyzed on an ABI 3130xL genetic analyzer (Applied Biosystems) with peak positions identified by using a set of X-rhodamine (ROX)-labeled MapMarker1000 molecular weight standards (BioVentures). The raw capillary electrophoresis data was processed using Attagraph software (Attagene).

Row | SMILES | outcome | AC50
1 | CCCCOCN(C(=O)CCl)c1c(CC)cccc1CC | inactive | –
2 | O=P(Oc1ccccc1)(Oc1ccccc1)Oc1ccccc1 | – | 13.2 µM (active)
3 | O=C(O)C(F)(F)C(F)(F)C(F)(F)C(F)(F)C(F)(F)C(F)(F)C(F)(F)F | inactive | –
4 | O=S(=O)(O)C(F)(F)C(F)(F)C(F)(F)C(F)(F)C(F)(F)C(F)(F)F | inactive | –
5 | [Cl][Sn]([c]1ccccc1)([c]1ccccc1)[c]1ccccc1 | inactive | –

— PubChem BioAssay AID2284366 (EPA ToxCast)
